# From PubChem BioAssay (Tox21)
# Where “and” joins values, the source holds several entries; their conditions need not be identical. Equal entries are not always repeated. Results filed as inconclusive are left out. A call without a number means that no potency is given here. Some compounds were tested as several samples or in several runs, with calls that do not always agree. Calls of active or inactive are those of the source. Unless noted, the call rests on the fitted dose curve; in most records, active means well fitted curve in the direction sought with a large enough effect in the repeat runs; inconclusive means weak or mixed curves; inactive means no such curve, though single readings can be large; an effect the other way counts as inactive or inconclusive.
# How the values were obtained:
# [1] = A CellTox Green Cytotoxicity Assay to monitor cytotoxicity in HepG2 cells - 0 hour (AID 1224882); settings: CellTox Green fluorescence; series mostly up to 76.8 µM; further: nearly all actives have a fitted effect of over 35% in size; further: potency means the concentration at half of the fitted maximal effect
# Outline: (§1)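 Real-time cytotoxicity: fluorescence of a cell-impermeant cyanine dye binding DNA of dead HepG2 cells, measured repeatedly (0–40 h) during compound exposure at 37 C. Cells seeded 600/well with reagent, dosed after 5 h.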
# [2] = A CellTox Green Cytotoxicity Assay to monitor cytotoxicity in HepG2 cells - 32 hour (AID 1224883); settings: CellTox Green fluorescence; series mostly up to 76.8 µM; further: nearly all actives have a fitted effect of over 50% in size; further: potency means the concentration at half of the fitted maximal effect
# Outline: as §1
# [3] = A CellTox Green Cytotoxicity Assay to monitor cytotoxicity in HEK293 cells - 8 hour (AID 1224884); settings: CellTox Green fluorescence; series mostly up to 76.8 µM; further: nearly all actives have a fitted effect of over 35% in size; further: potency means the concentration at half of the fitted maximal effect
# Outline: (§2)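 Fluorescence from a DNA-binding dye excluded by viable cells was measured repeatedly in the same HEK293 wells (600 cells/well) during continuous compound exposure at 37 C. Each assay gives one read point: 0, 8, 16, 24, 32 or 40 h.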
# [4] = qHTS RealTime-Glo MT Cell Viability Assay in HepG2 cells - 16 hour (AID 1224885); settings: RealTime-Glo luminescence; series mostly up to 76.8 µM; further: nearly all actives have a fitted effect of over 50% in size; further: potency means the concentration at half of the fitted maximal effect
# Outline: (§3)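 qHTS, HepG2, 600 cells/well, RealTime-Glo (NanoLuc + prosubstrate) added with cells; 5 h preincubation; DMSO compound addition; 37 C; luminescence at 0/8/16/24/32/40 h.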
# [5] = qHTS RealTime-Glo MT Cell Viability Assay in HEK293 cells - 24 hour (AID 1224886); settings: RealTime-Glo luminescence; series mostly up to 76.8 µM; further: nearly all actives have a fitted effect of over 50% in size; further: potency means the concentration at half of the fitted maximal effect
# Outline: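 Assay medium contained NanoLuc luciferase plus cell-permeant prosubstrate, added with HEK293 cells at 600 cells/well. After 5 h at 37 C/5% CO2 compounds were added; plates stayed at 37 C for 40 h with serial luminescence reads.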
# [6] = qHTS RealTime-Glo MT Cell Viability Assay in HEK293 cells - 8 hour (AID 1224887); settings: RealTime-Glo luminescence; series mostly up to 76.8 µM; further: nearly all actives have a fitted effect of over 50% in size; further: potency means the concentration at half of the fitted maximal effect
# Outline: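 Luminescence, which tracks viable cell number through reduction of the prosubstrate to a NanoLuc substrate, was read over continuous 37 C culture. Cells (600/well) were premixed with reagent and rested 5 h before 23 nL of compound in DMSO was pinned.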
# [7] = A CellTox Green Cytotoxicity Assay to monitor cytotoxicity in HEK293 cells - 16 hour (AID 1224888); settings: CellTox Green fluorescence; series mostly up to 76.8 µM; further: nearly all actives have a fitted effect of over 35% in size
# Outline: as §2
# [8] = qHTS RealTime-Glo MT Cell Viability Assay in HepG2 cells - 0 hour (AID 1224889); settings: RealTime-Glo luminescence; series mostly up to 76.8 µM; further: nearly all actives have a fitted effect of over 50% in size
# Outline: as §3
# [9] = A CellTox Green Cytotoxicity Assay to monitor cytotoxicity in HepG2 cells - 8 hour (AID 1224890); settings: CellTox Green fluorescence; series mostly up to 76.8 µM; further: nearly all actives have a fitted effect of over 45% in size; further: potency means the concentration at half of the fitted maximal effect
# Outline: as §1
# [10] = qHTS assay to identify small molecule antagonists of the estrogen receptor alpha (ER-alpha) signaling pathway using the BG1 cell line in the presence of 0.1 nM 17-beta-estradiol - cell viability counter screen (AID 1259241); settings: VM7Luc4E2 (BG1) viability, CellTiter-Fluor protease, 22 h, 0.1 nM estradiol agonist added; series mostly up to 92.4 µM; further: nearly all actives have a fitted effect of over 40% in size
# Outline: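 The cell line endogenously expresses full-length ER-alpha and carries four EREs driving luciferase. Cells are cultured 5 days hormone-free, treated 22 hr with compounds and 0.1 nM estradiol, then viability is read by fluorescence.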
# [11] = qHTS assay to identify small molecule antagonists of the androgen receptor (AR) signaling pathway using the MDA cell line in the presence of 0.5 nM R1881 - cell viability counter screen (AID 1259242); settings: MDA-kb2 viability, CellTiter-Fluor protease fluorescence, 16 h; series mostly up to 92.4 µM; further: nearly all actives have a fitted effect of over 45% in size
# Outline: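 Live-cell protease activity was measured by CellTiter-Fluor fluorescence after 30 min. Before that, MDA-kb2 MMTV-luciferase cells had 16 hr at 37C without CO2, exposed to test compounds and 0.5 nM R1881 final.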
# [12] = qHTS assay to identify small molecule HDAC inhibitors (AID 1259364); settings: HCT-116 HDAC-Glo I/II luminescence, 2 h; series mostly up to 92.4 µM; further: nearly all actives have a fitted effect of over 45% in size; further: potency means the concentration at half of the fitted maximal effect
# Outline: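 Luminescence read after 30 min room-temperature HDAC-Glo incubation measures cellular class I/II HDAC activity. Compounds were applied for 2 hr at 37 C to HCT-116 wild-type cells seeded the day before.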
# [13] = qHTS assay to identify small molecule HDAC inhibitors - cell viability counter screen (AID 1259365); settings: HCT-116 viability, CellTiter-Glo ATP luminescence, 2 h; series mostly up to 92.4 µM; further: nearly all actives have a fitted effect of over 50% in size
# Outline: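 Viability readout: CellTiter-Glo luminescence. Wild-type HCT-116 cells, 2hr compound treatment following overnight attachment at 37 C.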
# [14] = qHTS assay to identify small molecule agonists of the sonic hedgehog signaling (Shh) pathway - cell viability counter screen (AID 1259366); settings: NIH/3T3 Gli1-Luc viability, CellTiter-Fluor, 24 h; series mostly up to 92.4 µM; further: nearly all actives have a fitted effect of over 50% in size; further: potency means the concentration at half of the fitted maximal effect
# Outline: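 Viability measured fluorometrically (CellTiter-Fluor, 1hr, 37C) in 3T3 Gli1-Luc reporter cells after 23hr compound exposure within a 24hr incubation at 37C/5% CO2.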
# [15] = qHTS assay to identify small molecule antagonists of the sonic hedgehog signaling (Shh) pathway - cell viability counter screen (AID 1259367); settings: NIH/3T3 Gli1-Luc viability, CellTiter-Fluor, 24 h; series mostly up to 92.4 µM; further: nearly all actives have a fitted effect of over 55% in size; further: potency means the concentration at half of the fitted maximal effect
# Outline: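 Viability was read by CellTiter-Fluor fluorescence in the same wells, reagent added 23 hr into compound treatment and incubated 1 hr at 37C. The 3T3 Gli1-Luc reporter cells (2,000/well) received conditioned medium after compound and ran 24 hr.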
# [16] = qHTS assay to identify small molecule agonists of the sonic hedgehog signaling (Shh) pathway (AID 1259368; calls by dose curve;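 further: NIH/3T3-derived 3T3Gli1-Luc cells carrying a stable Gli1-driven firefly luciferase reporter; nearly all actives have a fitted effect of over 15% in size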); settings: NIH/3T3 Gli1-Luc reporter, luciferase, 24 h, stronger effect = higher value; series mostly up to 92.4 µM
# Outline: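 Luminescence was read after 30 min at room temperature with luciferase reagent. Before that, 3T3Gli1-Luc cells (NIH/3T3 clone, stable Gli1-Luc reporter; 2,000/well) were exposed to compounds for 24 hr at 37C, 5% CO2, compounds being added 4 hr post-plating.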
# [17] = target: Estrogen receptor (Homo sapiens) (UniProt P03372); test: qHTS assay to identify small molecule antagonists of the estrogen receptor alpha (ER-alpha) signaling pathway using the BG1 cell line in the presence of 0.1 nM 17-beta-estradiol (AID 1259244); settings: VM7Luc4E2 (BG1) ERE-luciferase, antagonist mode, 0.1 nM E2, 22 h; series mostly up to 92.4 µM; further: nearly all actives have a fitted effect of over 50% in size; further: potency means the concentration at half of the fitted maximal effect
# Outline: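 Luciferase luminescence (ONE-Glo, 30 min at room temperature) was read after 22 hr at 37C exposure to compounds plus 17beta-estradiol at 0.1 nM final. Cells were VM7Luc4E2 with endogenous ER-alpha and an ERE-driven luciferase, pre-cultured 5 days in hormone-depleted medium.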
# [18] = target: Androgen receptor (Homo sapiens) (UniProt P10275); test: qHTS assay to identify small molecule antagonists of the androgen receptor (AR) signaling pathway using the MDA cell line in the presence of 0.5 nM R1881 (AID 1259243); settings: MDA-kb2 MMTV-luciferase, R1881 0.5 nM, 16 h; series mostly up to 92.4 µM; further: nearly all actives have a fitted effect of over 50% in size
# Outline: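 Luminescent reporter readout (ONE-Glo, 30 min, room temperature) after 16 hr co-treatment of MDA-kb2 cells with test compounds and 0.5 nM R1881 final, at 37C without CO2. The MMTV-driven luciferase responds to both AR and GR.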
# [19] = qHTS assay to identify small molecule phospholipidosis (PLD) inducers (AID 1259344; active means well fitted curve in the direction sought with a large enough effect; an effect the other way counts as inactive or inconclusive); settings: HepG2 phospholipidosis, LipidTOX Red imaging, 24 h; series mostly up to 38.3 µM
# Outline: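 Phospholipid accumulation was scored by imaging: fixed, Hoechst-counterstained HepG2 cells stained with LipidTOX Red after 24 h compound exposure at 37 C. Read-outs were pit count and pit intensity per well or per cell, with amiodarone and DMSO controls.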
# Androgen receptor (Homo sapiens), sequence (P10275 whole entry, looked up): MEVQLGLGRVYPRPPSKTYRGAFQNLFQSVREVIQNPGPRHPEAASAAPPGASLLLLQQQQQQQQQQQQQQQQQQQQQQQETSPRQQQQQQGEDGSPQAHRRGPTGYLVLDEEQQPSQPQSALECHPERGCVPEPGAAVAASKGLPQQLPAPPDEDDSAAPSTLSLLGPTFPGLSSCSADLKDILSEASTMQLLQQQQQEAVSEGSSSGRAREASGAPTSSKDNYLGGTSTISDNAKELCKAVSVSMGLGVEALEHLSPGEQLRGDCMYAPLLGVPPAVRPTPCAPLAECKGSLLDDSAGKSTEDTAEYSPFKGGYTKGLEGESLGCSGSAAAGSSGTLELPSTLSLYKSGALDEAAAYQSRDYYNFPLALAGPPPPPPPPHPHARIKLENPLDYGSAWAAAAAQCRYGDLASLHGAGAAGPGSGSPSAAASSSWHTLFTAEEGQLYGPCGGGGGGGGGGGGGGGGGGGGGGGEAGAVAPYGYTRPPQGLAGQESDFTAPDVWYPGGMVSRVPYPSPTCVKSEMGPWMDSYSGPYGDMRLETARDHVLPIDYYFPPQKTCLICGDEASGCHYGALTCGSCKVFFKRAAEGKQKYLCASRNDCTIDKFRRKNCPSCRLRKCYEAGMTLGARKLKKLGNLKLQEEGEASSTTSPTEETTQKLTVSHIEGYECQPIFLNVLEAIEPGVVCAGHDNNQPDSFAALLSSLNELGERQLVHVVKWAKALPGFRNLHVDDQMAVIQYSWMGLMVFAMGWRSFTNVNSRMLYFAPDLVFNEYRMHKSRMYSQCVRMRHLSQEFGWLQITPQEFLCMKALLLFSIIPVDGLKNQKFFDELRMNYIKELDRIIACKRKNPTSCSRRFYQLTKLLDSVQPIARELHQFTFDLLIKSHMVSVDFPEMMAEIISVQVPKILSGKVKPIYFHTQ
# Estrogen receptor (Homo sapiens), sequence (P03372 whole entry, looked up): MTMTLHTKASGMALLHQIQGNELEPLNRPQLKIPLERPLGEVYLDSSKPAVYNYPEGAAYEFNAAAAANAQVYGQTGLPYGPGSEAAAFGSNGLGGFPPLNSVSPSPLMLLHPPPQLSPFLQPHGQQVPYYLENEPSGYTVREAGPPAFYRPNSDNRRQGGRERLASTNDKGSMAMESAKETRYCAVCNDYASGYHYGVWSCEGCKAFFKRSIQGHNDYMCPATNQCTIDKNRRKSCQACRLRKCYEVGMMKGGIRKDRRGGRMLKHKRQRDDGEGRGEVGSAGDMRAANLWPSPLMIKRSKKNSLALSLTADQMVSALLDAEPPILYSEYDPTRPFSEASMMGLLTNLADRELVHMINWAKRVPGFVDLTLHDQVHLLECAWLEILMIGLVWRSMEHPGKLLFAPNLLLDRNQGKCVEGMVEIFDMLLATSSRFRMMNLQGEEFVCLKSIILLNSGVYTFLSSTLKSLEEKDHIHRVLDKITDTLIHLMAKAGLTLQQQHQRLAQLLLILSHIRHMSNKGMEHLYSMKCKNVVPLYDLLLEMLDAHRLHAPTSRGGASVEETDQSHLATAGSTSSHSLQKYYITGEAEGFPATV
Structure (SMILES),Potency [1],Potency [2],Potency [3],Potency [4],Potency [5],Potency [6],Potency [7],Potency [8],Potency [9],Potency [10],Potency [11],Potency [12],Potency [13],Potency [14],Potency [15],outcome [16],Potency [17],Potency [18],PLD induction [19],outcome [19]
CCCC[N+]1(C)CCCCC1,inactive,inactive,inactive and 55.7 µM (active),inactive,inactive,inactive,inactive,inactive,inactive,inactive,inactive,inactive,inactive,inactive,inactive,inactive,,,,
CCCC[n+]1ccccc1C,inactive,inactive,inactive,inactive,inactive,inactive,inactive,inactive,inactive,inactive,inactive,inactive,inactive,inactive,inactive,inactive,,,,
Nc1ccc(-c2ccc(N)c(Cl)c2)cc1Cl,inactive and 43.6 µM (active),17.5 µM (active) and 14.4 µM (active) and 27.5 µM (active),inactive and 49 µM (active),inactive and 49 µM (active),15.6 µM (active) and 24.5 µM (active),24.5 µM (active),,inactive,inactive and 43.6 µM (active),inactive,inactive,inactive and 27.3 µM (active),inactive,inactive and 7.18 µM (active) and 30.6 µM (active),2.27 µM (active) and 8.63 µM (active),inactive,48.6 µM (active),,,
CCC[N+]1(C)CCCC1,inactive,inactive,inactive,inactive,inactive,inactive,inactive,inactive,inactive,inactive,inactive,inactive,inactive,inactive,inactive,inactive,,,,
O=S(=O)(O)O,inactive,inactive,inactive,inactive,inactive,inactive,inactive,inactive,inactive,inactive,inactive,inactive,inactive,inactive,inactive,inactive,,,,
N#CS,inactive,inactive,inactive,inactive,inactive,inactive,inactive,inactive,inactive,inactive,inactive,inactive,inactive,inactive,inactive,inactive,,,,
COc1ccc(N)cc1,inactive,inactive and 245 nM (active),inactive,inactive,inactive,inactive,inactive,inactive,inactive,inactive,inactive,inactive,inactive,inactive,inactive,inactive,,,,
CCCC[n+]1ccccc1,inactive,inactive,inactive,inactive,inactive,inactive,inactive,inactive,inactive,inactive,inactive,inactive,inactive,inactive,inactive,inactive,,,,
CCCC[n+]1cccc(C)c1,inactive,inactive,inactive,inactive,inactive,inactive,inactive,inactive,inactive,inactive,inactive,inactive,inactive,inactive,inactive,inactive,,,,
CCC(=O)C(CC(C)N(C)C)(c1ccccc1)c1ccccc1 (configuration not stated),inactive,43.8 µM (active) and 48.6 µM (active) and inactive,inactive,inactive,,inactive,inactive,inactive,inactive,inactive,inactive,inactive,,,27.4 µM (active),inactive,inactive,inactive,2.52% [at 3.15 µM] (inactive),
CC[N+](CC)(CC)CC,inactive,inactive,inactive,inactive,inactive,inactive,inactive,inactive,inactive,inactive,inactive,inactive,inactive,inactive,inactive,inactive,,,,inactive
